The values below come from PubChem BioAssay AID1851 (National Center for Advancing Translational Sciences (NCATS), 2009).

“And” between values parts separate entries of the source, which are not always exact repeats. Equal values may be shown once. In all, about 16,000 compounds went through this assay and about 2,600 (16%) were called active. Another 20% or so got no clear call; they are omitted. Only a sample is shown. Values without a mark were called inactive. Calls come from the whole dose curve; as a rule, active = well fitted curve in the direction sought with a large enough effect; inconclusive = small, poorly fitted or top-dose-only effect, or effect the other way; inactive = no such curve, though single readings can be large or run the other way.

One may read the AC50 as the concentration at which the activity in the assay is half-maximal.
% is set by controls: 0 for no effect and ±100 for the full control effect.

Chain of Cytochrome P450 2D6 (Homo sapiens) (P10635 whole entry, looked up): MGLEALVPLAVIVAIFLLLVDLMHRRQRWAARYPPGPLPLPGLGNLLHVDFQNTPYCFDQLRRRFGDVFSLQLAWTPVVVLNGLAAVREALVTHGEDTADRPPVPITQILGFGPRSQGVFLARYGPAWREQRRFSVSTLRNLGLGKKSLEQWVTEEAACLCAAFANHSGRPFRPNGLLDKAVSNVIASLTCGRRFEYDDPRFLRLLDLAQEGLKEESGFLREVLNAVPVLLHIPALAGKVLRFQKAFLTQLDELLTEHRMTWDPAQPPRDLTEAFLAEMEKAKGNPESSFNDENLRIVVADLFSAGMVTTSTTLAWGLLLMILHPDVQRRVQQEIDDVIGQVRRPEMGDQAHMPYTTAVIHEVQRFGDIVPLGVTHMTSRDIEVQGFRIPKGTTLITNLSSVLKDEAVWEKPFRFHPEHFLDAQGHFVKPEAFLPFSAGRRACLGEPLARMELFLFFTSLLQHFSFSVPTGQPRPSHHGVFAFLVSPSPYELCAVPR

The test addresses Cytochrome P450 2D6 (Homo sapiens) (UniProt P10635). As to the kind of experiment: Cytochrome panel assay with activity outcomes. Particulars: recombinant CYP, pro-luciferin dealkylation, luminescence, p450-cyp2d6; series mostly up to 57.1 µM.
With `Cc1noc(C)c1-c1ccc2ncnc(N(C)C)c2c1`, the AC50 result is “inactive”.
As for `CSc1nc(NC2CCCC2)c([N+](=O)[O-])c(NC2CCCC2)n1`, the AC50 result was “inactive”.
As to `CNC(=S)Nc1ccc2nc(C)c(C)nc2c1`, the AC50 entry is “inactive”.
Consider `Fc1cccc(F)c1C(Nc1nncs1)Nc1nncs1`, for which the activity, negative = inhibition is 19.1% [at 11.4 µM].
In the case of `O=S(=O)(c1ccccc1)N1CN2CN(C1)CN(S(=O)(=O)c1ccccc1)C2`, the activity, negative = inhibition was 2.33% [at 11.4 µM].
Regarding `N[C@@H](CC1=CS(=O)(=O)c2ccc(Cl)cc21)C(=O)O`, the activity, negative = inhibition was -13.3% [at 11.4 µM].
With `COc1ccc(C(=O)NCc2cn3ccccc3n2)cc1`, the AC50 result was “inactive”.
On the same count and under the same terms, the entry for `COC(=O)CSC1=C(C#N)C(c2cccc(F)c2)CC(=O)N1` (stereo not drawn) is “inactive”.
On the same count and under the same terms, the figure for `O=[N+]([O-])c1c(NCCO)cc(Sc2nc3ccccc3s2)c2nonc12` is 14.1 µM (active).
Regarding `CCCOC(=O)c1c(-c2ccccc2)nc(CC)c(C(=O)SCC)c1CCC`, the AC50 entry was “inactive”.
Same read-out and setting: the entry for `Nc1nc(Cl)nc2c1ncn2[C@@H]1O[C@@H](COP(=O)(O)OP(=O)(O)OP(=O)(O)O)[C@@H](O)[C@H]1O` is “inactive”; for `CN(c1ccc(C(=O)NC2CC3CCC2C3)cc1)S(C)(=O)=O` (stereo not drawn) it is “inactive”; for `COc1ccc(NC(=O)N2CC3(CCN(C(=O)c4c(C)noc4C)CC3)C2)cc1` it is “inactive”.
Still for that read-out and setting: the value for `CCCn1nnnc1-c1cccc(Cl)c1` was “inactive”.
As for `CCc1ccc(N(C(=O)c2csnn2)C(C(=O)NC(C)(C)C)c2ccncc2)cc1` (stereo not drawn), the AC50 entry is “inactive”.
For `Nc1c(C(=O)NCc2ccccc2)sc2nc3c(cc12)C(=O)CCC3`, the AC50 result was “inactive”.
The same measure, in the same setting: the figure for `CCCN1C2=NCCCN2c2ccccc21` is 7.08 µM (active); for `N[C@H](C(=O)O)c1cccc(O)c1` it is “inactive”; for `CC[C@@H]1CN2CCc3cc(OC)c(OC)cc3[C@H]2C[C@@H]1C[C@H]1NCCc2cc(OC)c(OC)cc21` it is “inactive”.
Still for that read-out and setting: the value for `CC1CCN(C(=S)c2ccc(O)cc2)CC1` was “inactive”; that for `COc1cccc(-c2nccc(NCc3ccccc3)n2)c1` was 1 µM (active).
For the compound `COc1cccc([C@@H]2Oc3ccc(OC)cc3/C(=N/OC[C@@H](O)COCc3ccco3)[C@@H]2O)c1`, the activity, negative = inhibition was 5.07% [at 11.4 µM].
On to `O=C(CCCn1c(=S)[nH]c2cc3c(cc2c1=O)OCO3)N1CCN(c2ncccn2)CC1`, for which the AC50 is 5.01 µM (active).
With `Cc1cc(C)cc(OCC(=O)NNC(=O)c2cc(C)[nH]n2)c1`, the AC50 result was “inactive”.
The same measure, in the same setting: the value for `C[C@H](NC[C@H](O)CP(=O)(O)Cc1ccccc1)c1ccc(Cl)c(Cl)c1` was 0.0501 µM (active); that for `CN1CCCN(S(=O)(=O)c2ccc3c(c2)OCCO3)CC1` was “inactive”.
Same read-out and setting: the value for `CCN(CC)CCCNC(=O)C1CCC(=O)N(c2ccc(OC)cc2)C1c1ccc(F)cc1` (stereo not drawn) was “inactive”; that for `CCC(C)(C(=O)NC1CCCC1)N(C(=O)c1ccccn1)c1ccccc1` (stereo not drawn) was “inactive”; that for `CCOC(=O)CNS(=O)(=O)c1cc(-c2nn(C)c(=O)c3ccccc23)ccc1C` was “inactive”.
Still for that read-out and setting: the value for `C/C(CC(=O)NCc1ccco1)=N\NC(=O)Cc1ccc(Cl)cc1` was “inactive”; that for `Cc1cc2nnc(SCCCCN3C(=O)c4ccccc4C3=O)n2c2ccccc12` was “inactive”; that for `COCC(=O)N/N=C/c1ccc(Sc2nc3ccccc3s2)o1` was “inactive”.
For `CC(=O)OC[C@@H]1O[C@H](C/C=N\O[C@@H](C)CN2CCCCc3nc(C)c(C)cc32)C=C[C@@H]1OC(C)=O`, the AC50 was 3.16 µM (active).
On the same count and under the same terms, the value for `Cc1ccc(SCC(=O)Nc2cccc(NC(=O)c3ccco3)c2)cc1` was 20 µM (active).
With `O=C(NCc1cccnc1)[C@@H]1[C@@H](C(=O)O)[C@H]2CC[C@@H]1O2`, the activity, negative = inhibition was 8.3% [at 11.4 µM].
Regarding `C[C@H](NC[C@H](O)CP(=O)(O)CC1CCCCC1)c1ccc(Cl)c(Cl)c1`, the AC50 result is “inactive”.
Consider `C[C@H](Nc1ncnc2sc3c(c12)CCC3)C(=O)O`, for which the AC50 result is “inactive”.
On the same count and under the same terms, the value for `CCCn1nc(Oc2nc(NCC)nc(NC(C)C)n2)ccc1=O` was “inactive”.
For the compound `CN(C(=O)COc1cccc(Br)c1)C1CCS(=O)(=O)C1` (stereo not drawn), the AC50 result was “inactive”.
`CC/C=C\CC[C@H](O)C1=CCCCC1=O`: the activity, negative = inhibition was 0.601% [at 11.4 µM].
Turning to `CN(Cc1ccco1)c1ncnc2ccc(-c3ccc4c(c3)OCO4)cc12`, the AC50 was 1.58 µM (active).
On to `O=c1ccc(NS(=O)(=O)c2ccc(Cl)cc2)cn1Cc1ccc(Cl)c(Cl)c1`, for which the AC50 is 7.94 µM (active).
On the same count and under the same terms, the value for `CC(=O)N1CCN(C(=O)CC2OC(=O)c3ccccc32)CC1` (stereo not drawn) was “inactive”; that for `c1ccc(C(c2ccccc2)N2CC3(CCNCC3)C2)cc1` was 2.51 µM (active); that for `CC(C)c1nnc(NC(=O)CCC(=O)N2CCN(c3ccccn3)CC2)s1` was “inactive”.
Take `c1ccc(-c2cccc(N3CC4(CCNCC4)C3)c2)cc1`: the AC50 is 20 µM (active).
For the compound `COc1ccc2[nH]cc(CCNc3cc(-c4ccccc4OC)ncn3)c2c1`, the AC50 is 12.6 µM (active).
Same read-out and setting: the value for `CCOC(=O)Cc1csc(NC(=O)c2ccc(S(=O)(=O)N3CCCCC3)cc2)n1` was “inactive”; that for `CCCC[C@@H]1C[C@H]1C(NC(=O)c1cccs1)c1ccc(-c2ccccc2)cc1` (stereo partly drawn) was “inactive”; that for `O=[N+]([O-])c1ccc(Nc2nc(N/N=C\c3ccc4c(c3)OCO4)nc(N3CCCCC3)n2)cc1` was “inactive”.
Still for that read-out and setting: the value for `Cc1ncc([N+](=O)[O-])n1CCO` was “inactive”.
Still for that read-out and setting: the value for `C#CCSc1nncn1C(=O)/C=C/c1ccccc1` was “inactive”.
Turning to `Cc1ccc(/S(C)=N/S(=O)(=O)c2ccc(C)cc2)cc1` (stereo not drawn), the AC50 result was “inactive”.
In the case of `C/C(CCN1CCc2nc(-c3ccccc3)c(-c3ccccc3)cc2C1)=N\OC[C@@H](O)[C@@H]1O[C@@H]2OC(C)(C)O[C@@H]2[C@H]1O`, the activity, negative = inhibition is 12.8% [at 11.4 µM].
On to `O=C(O)NCC1CCCCC1` (tested in a mixture with another compound), for which the AC50 was 3.98 µM (active).
Consider `CC(=O)OCC(=O)[C@@]1(OC(C)=O)[C@H](C)C[C@H]2[C@@H]3C[C@H](F)C4=CC(=O)C=C[C@@]4(C)[C@]3(F)[C@H](O)C[C@@]21C`, for which the AC50 result was “inactive”.
As for `NCCNS(=O)(=O)c1ccc(N)cc1`, the activity, negative = inhibition was 1.63% [at 11.4 µM].
For the compound `O=C(O)c1ccc(C(=O)Nc2cccc3ccccc23)c(C(=O)O)c1`, the activity, negative = inhibition was 10.4% [at 11.4 µM].
`O=C(O)[C@@H](S)[C@H](S)C(=O)O`: the activity, negative = inhibition was -4.31% [at 11.4 µM].
As to `CC1CN(C(=S)NC(=O)c2ccc([N+](=O)[O-])cc2)CC(C)O1` (stereo not drawn), the AC50 entry is “inactive”.
Same read-out and setting: the figure for `C[C@@H](CN(C)C)CN1c2ccccc2CCc2ccccc21` is 12.6 µM (active) and 5.01 µM (active).
For `COc1ccc2[nH]cc(CCNc3ncnc4ccc(-c5ccccc5C#N)cc34)c2c1`, the AC50 is 7.94 µM (active).
Same read-out and setting: the value for `CCC1(C)Nc2ccccc2C(=O)N1O` (stereo not drawn) was “inactive”; that for `CCCCOC1(c2ccccc2)OC(=O)c2ccccc21` (stereo not drawn) was “inactive”.
Still for that read-out and setting: the figure for `CCCc1cc2c(cc1NC(=O)c1ccccc1C)OCO2` is 8.91 µM (active).
As to `S=C(Nc1ccccc1)N1CCCCC1`, the AC50 entry was “inactive”.
As for `C/C(CCC(=O)OC[C@@H]1O[C@H](C#Cc2ccccc2)C=C[C@@H]1Oc1ccc(C)cc1)=N/O[C@@H](C)c1cn([C@H](CO)Cc2ccccc2)nn1`, the activity, negative = inhibition was -5.83% [at 11.4 µM] and -8.36% [at 11.4 µM].
Consider `O=C(O)CS(=O)c1ccc2c3c(cccc13)C(=O)c1ccccc1-2` (stereo not drawn), for which the activity, negative = inhibition is 21.8% [at 11.4 µM].
As for `CN(C)CCNC(=S)Nc1cccc(Cl)c1`, the AC50 entry is “inactive”.
The same measure, in the same setting: the entry for `C[C@@H](C[N+](C)(C)C)OC(N)=O` is “inactive”.
`C[C@H](O/N=C1/[C@H]2O[C@@H]2[C@@H](O)[C@H]2[C@H]1CCn1c(=O)n(-c3ccccc3)c(=O)n12)c1cn([C@H](CO)Cc2ccccc2)nn1`: the activity, negative = inhibition was -8.19% [at 11.4 µM] and 10.1% [at 11.4 µM].
With `CC[C@H](CN(C)C)C(=O)c1ccco1`, the activity, negative = inhibition is -4.86% [at 11.4 µM].
Same read-out and setting: the value for `Nc1cccc(OCc2nc(N)nc(N)c2-c2ccc(Cl)cc2)c1` was -14.7% [at 11.4 µM].
Take `COc1ccc(COC(=O)N/N=C2/C[C@@H](O)[C@@H](O)[C@@H]3[C@H]4C(=O)N(c5ccc(F)cc5F)C(=O)[C@@H]4CC[C@H]23)cc1`: the activity, negative = inhibition was -14.9% [at 11.4 µM].
For the compound `Cc1cc(C)cc(N2C(=O)CC(Sc3nnnn3-c3ccccc3)C2=O)c1` (stereo not drawn), the AC50 result was “inactive”.
Consider `CC(=O)N1CCC2(CC1)CN(c1ccccn1)C2`, for which the AC50 result is “inactive”.
Same read-out and setting: the value for `Cc1ccccc1NC(=O)c1cccc2nc3ccccc3nc12` was “inactive”; that for `O=C(OCc1ccc(Cl)cc1Cl)c1cccnc1Cl` was 15.8 µM (active).
On to `Cn1c(=S)c2[nH]c(SCCCc3ccccc3)nc2n(C)c1=O`, for which the activity, negative = inhibition was -0.099% [at 11.4 µM].
Same read-out and setting: the value for `O=C(O)C[C@H]1OCC=C2C[N@@+]3([O-])CC[C@]45c6ccccc6N[C@@H]4[C@@H]1[C@H]2C[C@H]53` was 9.02% [at 11.4 µM]; that for `COc1ccc(/C=C(\C#N)C(N)=O)c(OC)c1` was -4.62% [at 11.4 µM].
The same measure, in the same setting: the figure for `c1ccc(CSc2nnc3c4ccccc4c4ccccc4c3n2)cc1` is -1.49% [at 11.4 µM].
The same measure, in the same setting: the figure for `O=C1c2ccccc2-c2ccc(N(Cc3ccc(Br)cc3)Cc3ccc(Br)cc3)cc21` is -1.8% [at 11.4 µM]; for `NNS(=O)(=O)c1cc(C(=O)O)cc(C(=O)O)c1` it is 5.99% [at 11.4 µM].
In the case of `O=c1c(CCc2ccccc2)nc2cncnc2n1Cc1ccccc1Cl`, the AC50 result was “inactive”.
Consider `COCC(=O)N1CCC2(CC1)CCN(c1ncccn1)CC2`, for which the AC50 result is “inactive”.
For `N#C/C(=C\NC(=S)c1ccncc1)c1nc2ccccc2s1`, the activity, negative = inhibition was -9.99% [at 11.4 µM].
Consider `CC1CCC(C(C)C)C(OCC(O)CN2CCN(Cc3ccccc3)CC2)C1` (stereo not drawn), for which the AC50 was 0.112 µM (active).
